Laboratory results taken from ChEMBL document CHEMBL4513216, “Probing the Open Global Health Chemical Diversity Library for Multistage-Active Starting Points for Next-Generation Antimalarials” (ACS Infect Dis, 2020).
In all, about 68,000 compounds went through this assay and about 2,700 (4%) showed an effect of 50% or more. This is one part of a sample in which strong results are shown more often than they occur.

test system: Plasmodium berghei; assay: Screen against P. berghei liver stage (PbLuc), transformed with Luciferase, at 2uM; assay type: functional, HepG2; settings: tested at 2 uM

Structure (SMILES)	INHIBITION [%]
N#CCCN1CC(O)CN(C(=O)c2cccc(C(F)(F)F)c2)CC1=O (stereo unspecified)	24.52
CCOc1cc(NC(=O)N(C)Cc2ncnn2C)ccc1C	31.51
CCN1CCN(Cc2coc(-c3cccc(F)c3)n2)CC1	23.92
O=C(CCc1ccc(C(F)(F)F)cc1)N1CCCS1(=O)=O	-24.72
CCCN1C[C@H](NC(=O)c2cccs2)[C@@H](c2ccc(OC)cc2)C1	53.65
OCCc1ccccc1-n1ccnc1-c1cn(C2CCNCC2)nn1	5.78
CCOc1ccccc1C(=O)N(C)C(C)c1ccc(S(C)(=O)=O)cc1 (stereo unspecified)	91.01
COc1ncc(-c2ccc(O)cc2)c(OC)n1	24.44
O=c1c(Cc2ccccc2)c(O)ccn1CCc1ccccc1	44.59
Cc1cc(N2CCC(O)(CN(C)C(=O)CCCN)C2)c2cnccc2n1 (stereo unspecified)	-14.93
CCc1ccc(CN2CCC3(CC2)C(=O)N(C)CCN3CC)cc1	47.42
CCC(C(=O)NC(C)(C)C)n1cccc(OC)c1=O (stereo unspecified)	56.16
Cc1ccc(C2COCCN2C(=O)c2ccc(N(C)C)cc2)o1 (stereo unspecified)	30.73
CCN1CC(C(=O)NCCCc2nc(C)c(C)s2)CC1=O (stereo unspecified)	72.05
COc1ccc(-c2nnc(SC(C)C(N)=O)[nH]2)c(OC)c1 (stereo unspecified)	-61.3
CN(Cc1ccsc1)C(=O)c1cccc(F)c1	14.82
CSC1=Nc2c(cnn2-c2ccc(Cl)cc2)C2=NCCCN12	-4.43
CN1CCCN(C[C@@H]2CN(c3nc(C(N)=O)cs3)C[C@@H]2CO)CC1	19.56
Cn1c2ccccc2c2ncn(CCCN3CCOCC3)c(=O)c21	23.65
Oc1cc(-c2cccs2)nc(C2CCCN(CC3=CCCOC3)C2)n1 (stereo unspecified)	51.88
Cc1cnc2c(S(=O)(=O)NC(=O)C(C)OCC3CC3)cccc2c1 (stereo unspecified)	28.97
CCC(=O)N1CCN(C(=O)CCn2cc(Cl)cn2)[C@H]2CS(=O)(=O)C[C@H]21	32.71

Structure (SMILES)	INHIBITION [%]
Cc1ccc(C(=O)N2CCOCC3(CCN(C4CCOCC4)C3)C2)o1 (stereo unspecified)	14.89
N#CCCN(CCC#N)C(=O)CN1CCCC1Cc1cccc(F)c1 (stereo unspecified)	-43.03
O=C(NCc1ccccn1)[C@@H]1CCO[C@@H]2CCN(Cc3ccoc3)C[C@H]21	11.08
CC(C)N1CCC(N(C)c2ccnc(N(C)C)n2)CC1	69.67
O=C(COc1cccc2c1CCC2=O)NCc1ccccc1Cl	-21.15
O=C(CC1CCN(c2cccnn2)CC1)Nc1nncs1	-24.13
O=C(C1CC1)N1CCC2(CCN(Cc3cccc(F)c3)CC2)CC1	27.05
CCn1cnnc1CCNC(=O)CCNC(=O)c1ccccc1F	52.98
Cc1csc(N2CCN(Cc3cscn3)CC2C)n1 (stereo unspecified)	-7.32
Cc1cnc(N2CC(C(=O)N3CCOCC3)C3(CCOCC3)C2)nc1 (stereo unspecified)	65.04
COc1ccc(-c2cnc(CN3CCn4c(C)nnc4C3)o2)cc1	-19.76
CC(C)(C)SCC(=O)NC(C)(C(N)=O)c1cccc(Cl)c1 (stereo unspecified)	-20.64
Cn1cccc1C(=O)N1CCO[C@@H]2CN(Cc3ccco3)C[C@@H]2C1	35.64
CN1CCCN(C(=O)c2cnc(Cc3c(Cl)cccc3Cl)nc2O)CC1	-116.99
CC(O)c1cn(Cc2cccc(C(F)(F)F)c2)nn1 (stereo unspecified)	19.08
COCCCN1CC2(CCC1=O)CCN(Cc1cc(C(C)C)no1)CC2	50.86
CCCn1ncc(C(=O)NC(C)c2c(C)nn(CC)c2C)c1C (stereo unspecified)	-21.14
CC(C)c1n[nH]c(C(=O)Nc2ccccn2)c1Br	78.42
CCS(=O)(=O)N1Cc2[nH]nc(COCc3cccnc3)c2C1	-2.81
CN(C)CC(=O)N1Cc2nc(C(=O)N3CCCN(C)CC3)oc2C1	13.25
Cc1ccoc1C(=O)N1CC[C@H]2C[C@H](c3nnc(C4CC4)o3)O[C@@H]2C1	-11.79
Cc1ccc(CN(C)C(=O)CN2CC(n3cccn3)C2)o1	3

Structure (SMILES)	INHIBITION [%]
CCc1ccc(C(=O)N2CCN(CC(O)CC)CC2)o1 (stereo unspecified)	5.59
Cc1cc(C)n(-c2ccc(N3CCC4(CC3)OCC(C)O4)nc2)n1 (stereo unspecified)	-11.55
COCCNC(=O)Cn1cc(NC(=O)c2ccc(C(C)(C)C)cc2)cn1	-38.81
Cc1ccc(S(=O)(=O)NC(=O)CCC(F)(F)F)cc1N(C)C	3.39
CC(C)NC(=O)N1Cc2nccn2CC(COc2cccnc2)C1 (stereo unspecified)	27.08
CNC(=O)CN1C(=O)CCC12CCCN(Cc1ccccc1F)C2 (stereo unspecified)	-12.98
CCn1c(C2CCN(C(=O)c3cc(CC(C)C)no3)CC2)nn(C)c1=O	51.31
CC(C)N(Cc1cccc(Cl)c1)Cc1nnsc1Cl	16.72
CCN(CC)S(=O)(=O)N1CCC(c2nccn2Cc2ccccn2)CC1	-28.42
CNc1nc(CNC(=O)Nc2cccc(Cl)c2OC)cs1	-4.43
CN(CC1Cc2ccccc2CN1C)C(=O)CSc1ccccn1 (stereo unspecified)	35.54
Nc1nc(NCCO)cc(N2CCc3c([nH]c4ccccc34)C2)n1	-14.75
Cc1cc(C)c(CNC(=O)C2COc3ccccc3C2)c(=O)[nH]1 (stereo unspecified)	-68.78
Cc1csc2c(=O)n3c(nc12)CCN(C(=O)c1ccccn1)CC3	-25.54
CCSCCNC(=O)Nc1cc(C(=O)N2CCOCC2)ccc1Cl	-0.24
CN1CCN(CCOc2ccc(NC(=O)c3ccoc3)cc2)CC1	6.78
O=C(c1cnc(O)cc1O)N1CCCC(CCc2ccccc2F)C1 (stereo unspecified)	29.41
CC(=O)N1CCOC2(CCN(C(=O)c3cnoc3C)CC2)C1	-21.09
CCn1nc(C)c(CNC(=O)c2nnc3ccc(Cl)cc3n2)c1C	26.56
CCS(=O)(=O)N1CCC(c2nnc(C3CC3)o2)CC1	54.82
CCn1ncc(Br)c1CN(C)S(=O)(=O)c1ccc(C)cc1	0.3
Cc1cccc(CN2C[C@@H]3CN(C(=O)[C@H]4CCCO4)C[C@@H]3C2=O)c1	19.64

Structure (SMILES)	INHIBITION [%]
CCc1nccn1-c1cncc(C2CCCN2)n1 (stereo unspecified)	-21.99
COc1cccc(CN2CCC(CO)(Cc3ccc(Cl)cc3)CC2)c1O	71.83
Cc1cc(C)cc(N2CCN(Cc3cccc(CCN)c3)CC2=O)c1	10.92
CNc1nc(CNC(=O)Nc2cccc(Cl)c2Cl)cs1	61.09
Cc1cnc(C(=O)N2CCc3c(nc(-c4ccncc4)[nH]c3=O)C2)cn1	10.63
Oc1cc(CN2CCCCC2c2cccnc2)nc2c(F)cccc12 (stereo unspecified)	57.75
CC(C(=O)N1CCC(Nc2cccnn2)CC1)n1cccn1 (stereo unspecified)	9.17
Cc1ccc(S(=O)(=O)NC(=O)C2(c3ccccc3)CCC2)c(C)c1	53.81
CC(C)NC(=O)N1CCCC(Cn2cc(-c3ccc(F)cc3)nn2)C1 (stereo unspecified)	-17.86
COCCN1CCC2(CC1)CN(CCn1cccn1)C(=O)CO2	20.2
CCCc1ccc(C(=O)N2CCn3c(nnc3C(C)C)C2)cc1	15.08
Cc1ccccc1S(=O)(=O)NC(=O)C1(c2ccccc2)CCC1	28.54
CCCc1nc(C)cc(NCc2ccc(S(N)(=O)=O)cc2)n1	-16
COCCN(C)Cc1cc(Cl)ccc1OCC(O)CN1CCCCCC1 (stereo unspecified)	-55.56
CC(C)N(CCCNC(=O)C1CCCN(C(N)=O)C1)S(C)(=O)=O (stereo unspecified)	26.18
Cc1cnc2[nH]c(C(F)(F)F)c(CN3CCCC(CO)C3)c2c1 (stereo unspecified)	18.87
Cc1cccnc1CN1CCOC(Cc2cccc3ccccc23)C1 (stereo unspecified)	31.05
Cn1nc(Br)c2c(NCCNc3ncccn3)ncnc21	33.11
Cc1noc(C(C)C)c1C(=O)NCc1cccc(N(C)C)c1	-57.97
Cc1ncc2c(n1)CN(CC(=O)Nc1c(C)nn(C)c1C)CC2	64.16
CCSc1ccccc1C(=O)N1CCC(S(=O)(=O)c2nncn2C)CC1	59.08
CC(C)c1nnc2n1CCN(Cc1nc(-c3ccoc3)no1)C2	7.01

Structure (SMILES)	INHIBITION [%]
CS(=O)(=O)N1CC2(CCN(C3COC3)C2)Cc2ccccc21 (stereo unspecified)	26.56
Cc1cc(NC(=O)NCc2ccccn2)n(C)n1	29.11
N#Cc1nc(COc2ccc3c(c2)OCO3)oc1N1CCCC1	-9.89
Cc1cc(CN2CCC(CNC(=O)CN3CCCCCC3)C2)[nH]n1 (stereo unspecified)	63.17
CC(C)CN(C)Cc1nc2c(cnn2C)c(=O)[nH]1	-29.44
Cc1cnc2c(S(=O)(=O)NCC3CCS(=O)(=O)C3)cccc2c1 (stereo unspecified)	-84.03
c1ccc(OCc2nnn3c2CN(c2ncccn2)CCC3)nc1	-7.52
Cc1ccc(-c2ncc(C(=O)N3CCCN4CCC[C@H]4C3)c(O)n2)cc1	32.26
O=C(Nc1cc(-c2ccccc2)on1)N1CC[C@H](O)C1	-9.71
COCCC(=O)NCCn1nc(C2CCNC2)c2cccnc21 (stereo unspecified)	49.9
O=C(Cn1cccn1)NCC1CCN(Cc2cc3ccccc3[nH]2)C1 (stereo unspecified)	-0.59
Cn1ccnc1SCCNC1CCN(c2nc3ccccc3s2)CC1	-11.8
Cc1nn(C)c(Cl)c1C1CCCN1C(=O)c1ccc(C(N)=O)cn1 (stereo unspecified)	68.24
NC(=O)c1cc(C2CCCN(CCc3ccccn3)C2)n[nH]1 (stereo unspecified)	58.53
Cc1ccsc1CNCc1c(C(C)C)nn(C)c1N1CCOCC1	-28.5
O=C(c1ccc(-n2cnnc2)cc1)N1CCCC(n2ccnc2)C1 (stereo unspecified)	56.02
COCc1nc(C(=O)NS(=O)(=O)c2cc(F)ccc2F)cs1	29.37
CCCNC(=O)C(C)n1nc(-c2ccc(C)o2)cc(N)c1=O (stereo unspecified)	0.86
